Screening data deposited in PubChem BioAssay by several laboratories.
Most compounds without a hit are left out; they make up all but 3.3% or so of the library.
Mcl1 Noxa PPI = Mcl-1/Noxa interaction inhibition. Q07820. TR-FRET Mcl-1/Noxa peptide binding, 2 h. inhibition, % at 21.7 µM. actives 1.5% (n = 220,000). AID 1022;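 active means compounds that cut the protein-peptide binding signal by more than 50% relative to plate controls in a single-dose test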;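 further: His-tagged Mcl-1 with rhodamine Noxa BH3 peptide and terbium anti-His antibody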
Mcl-1 Bim block = human Bim-Mcl-1 interaction inhibition; AID 1009; inhibition, % at 10 µM; actives 0.1% (n = 190,000); Q07820; Bead-based flow cytometry, Bim peptide-Mcl-1 binding; in the data active means inhibition above about 40%
Mcl1-Bid inh = Mcl-1/Bid interaction inhibition; Q07820; TR-FRET Mcl-1/Bid-Dy647 peptide binding, 1536-well; inhibition, % at 21.7 µM; actives 0.97% (n = 220,000);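 active means compounds that cut the binding signal by more than half at the single screening dose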;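 further: His-tagged Mcl-1 with europium anti-His antibody binding Bid BH3 peptide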
eIF4E 4G PPI = blocks eIF4E binding to eIF4G; P63073+Q04637; TR-FRET eIF4E-eIF4GI(517-606) binding, 2 h; inhibition, % at 21.7 µM; actives 0.37% (n = 220,000); AID 782
NCF1 inh = blocks human p47phox regulatory protein of NADPH oxidases; P14598; p47phox/p22phox peptide binding, fluorescence polarization, 2 h; inhibition, % at 24.7 µM; actives 0.53% (n = 220,000)
14-3-3 Bad inh = disrupts binding of bovine 14-3-3 zeta to phospho-Bad peptide. TR-FRET 14-3-3zeta/Dy647-pBad peptide displacement, 1 h. inhibition, % at 21.7 µM. actives 0.71% (n = 220,000);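 active means inhibition above about 70%, limit read from the data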
A number is an active result; 0 = inactive; - = no result given; [ ] = remark or other dose.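 How the source made its calls, unless noted: active means inhibition above about 30% (limit read from the data); inactive means the rest.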

SMILES | Mcl1 Noxa PPI | Mcl-1 Bim block | Mcl1-Bid inh | eIF4E 4G PPI | NCF1 inh | 14-3-3 Bad inh
O=C(CSc1cccc[n+]1[O-])Nc1cc2c(cc1Cl)C(=O)c1ccccc1C2=O | 84.8 | 0 | 80.6 | 0 | 33.5 | 99.0[fluorescence artefact?]
OCCN1CCN(CCCN2c3ccccc3Sc3ccc(C(F)(F)F)cc32)CC1 | 0 | 0 | 0 | 0 | 0 | 0
COCCCNCCCCOc1ccc(Br)cc1C | 0 | 0 | 0 | 0 | 41.1 | 0
COc1cc(/C=C(/NC(=O)c2ccccc2)C(=O)N2CCN(C)CC2)c([N+](=O)[O-])cc1OC | 0 | 0 | 0 | 0 | 36.4 | 0
O=c1c(CN2CCN(Cc3ccccc3)CC2)coc2ccc(Cl)cc12 | 0 | 0 | 93.0 | 0 | 0 | 72.5
C#CCOCCOCCOCCNc1nc(N2CCN(C(=O)[C@H](CCCCN)n3cc(C(N)COC(=O)C(F)(F)F)nn3)CC2)nc(N2CCN(C(=O)[C@H](CCCCN)n3cc(C(N)CC(C)C)nn3)CC2)n1 (some centres undefined) | 0 | - | 0 | 0 | 34 | 0
O=C(O)c1ccccc1NS(=O)(=O)c1cccc2cccnc12 | 0 | 0 | 0 | 0 | 0 | 0
C/C(=N/NC(=O)c1cc(-c2cccc([N+](=O)[O-])c2)n[nH]1)c1ccc(Cl)cc1 | 63.6 | 0 | 74.0 | 0 | 0 | 76.7[fluorescence artefact?]
CC(C)CN(C)C(=O)CC1C(=O)NCCN1C (centres undefined) | 0 | 0 | 0 | 0 | 0 | 0
COC(=O)C(=C/C=C/N1CCOCC1)C(=O)OC | 0 | - | 0 | 0 | 0 | 0
Cn1c(=O)c2cc(S(=O)(=O)Nc3cc(C(=O)O)cc(C(=O)O)c3)ccc2n(C)c1=O | 0 | 46 | 0 | 0 | 0 | 0
C/C(=N\NC(=O)c1cnccn1)c1ccc([N+](=O)[O-])cc1 | 0 | - | 0 | 0 | 0 | 0
O=C(Oc1ccc(Nc2ncnc3ccccc23)cc1)c1cccnc1 | 0 | 0 | 73 | 0 | 0 | 82
CC(C)(C=O)C1=CC(=O)c2ccccc2C1=O | 85.3 | 0 | 0 | 0 | 0 | 0
O=S(=O)(c1ccc(Cl)cc1)n1c(Cc2ccccc2)nc2ccccc21 | 0 | 0 | 0 | 0 | 0 | 0
O=C(COC(=O)c1ccc2ccccc2c1O)NCC(F)(F)F | 0 | - | 0 | 0 | 0 | 0
COC(=O)c1ccc(C(=O)OC)c(NC(=S)N2CCOCC2)c1 | 0 | 0 | 0 | 0 | 0 | 0
COc1ccc(/C=N/NC(=O)c2ccc(COc3cccc4cccnc34)cc2)cc1OC | 0 | 0 | 0 | 0 | 0 | 0
Nc1[nH]n(-c2ccccc2)c(=O)c1N=Nc1ccccc1 | 0 | - | 0 | 0 | 0 | 0
O=C1NC(=S)S/C1=C1\Sc2ccccc2N1CCCS(=O)(=O)O | 74 | 0 | 0 | 0 | 0 | 0
O=c1c(-c2ccccc2)c(O)cc(-c2ccncc2)n1-c1ccc(Cl)cc1 | 0 | 0 | 0 | 0 | 0 | 0
COc1ccccc1NC1=C(NC(C)=O)C(=O)c2ccccc2C1=O | 78 | 0 | 0 | 0 | 0 | 0
Cc1ccc(C2=Nc3ccccc3SC(c3cccc([N+](=O)[O-])c3)C2)cc1 (centres undefined) | 0 | - | 0 | 0 | 0 | 0
CC(/C=C1\SC(=S)N(CCCC(=O)Nc2ccc(C(=O)O)cc2)C1=O)=C\c1ccccc1 | 52 | 0 | 0 | 0 | 0 | 0
O=C1CCCC/C1=C/Nc1cccc(C(F)(F)F)c1 | 0 | 0 | 0 | 0 | 0 | 93
SMILES | Mcl1 Noxa PPI | Mcl-1 Bim block | Mcl1-Bid inh | eIF4E 4G PPI | NCF1 inh | 14-3-3 Bad inh
O=C1C(=Cc2ccc(Br)o2)C(=O)c2ccccc21 | 105 | 0 | 76 | 38[fluorescence artefact?] | 0 | 89[fluorescence artefact?]
Cc1nn(C)c(C(=O)Nc2ccn(Cc3c(F)c(F)cc(F)c3F)n2)c1[N+](=O)[O-] | 0 | 0 | 0 | 0 | 150 | 0
Cc1ncc(CO)c(/C=N/NC(=O)c2ccc(Br)cc2)c1O | 0 | 0 | 0 | 0 | 0 | 0
COc1cc(CC(=O)OCC(=O)N2CC(=O)Nc3ccccc32)cc(OC)c1OC | 0 | 0 | 0 | 0 | 0 | 0
COc1ccc(CCNC(=O)CCNC(=O)c2ccc(Br)cc2)cc1OC | 0 | 0 | 0 | 36.7 | 0 | 0
C#CCOCCOCCOCCNc1nc(N2CCN(C(=O)[C@H](CCC(=O)O)n3cc(C(N)CC(C)C)nn3)CC2)nc(N2CCN(C(=O)[C@H](CCC(=O)O)n3cc(C(N)CC(C)C)nn3)CC2)n1 (some centres undefined) | 0 | 0 | 67 | 0 | - | 0
CC1=CN2C(=N)/C(=C/c3ccc([N+](=O)[O-])o3)C(=O)N=C2S1 | 65 | 0 | 0 | 0 | 0 | 0
NS(=O)(=O)c1ccc(CCNC(=O)c2ccc(C#CC3(O)CCCCC3)cc2)cc1 | 0 | 0 | 0 | 0 | 0 | 0
O=C(CSc1nccc(=O)[nH]1)NN(c1ccccc1)c1ccccc1 | 0 | 0 | 0 | 0 | 0 | 0
